# From PubChem BioAssay (NCI)
# Compounds without any hit were thinned out: in the full panel of roughly 79,000, 15% have a hit. Calls of active or inactive are those of the source. Cut-off read from the data, not from the text of the source: active = growth inhibition above about 70%; inactive = the rest.
# Assay: NCI Yeast Anticancer Drug Screen. Data for the bub3 strain (AID 167)
# Settings: S. cerevisiae bub3 mutant strain, at 50.0 µM, active compounds read high
# Summary of the method: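 Readout: yeast growth inhibition, expressed relative to vehicle-only wells. The test organism is a mutant strain from a panel with lesions in DNA repair or checkpoint genes.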
row,SMILES,growth inhibition
1,CCOC(=O)c1ccc(NC(=O)/C=C/C(=O)O)cc1,-9.7% (inactive)
2,Cc1ccc(-n2cnc3c(Cl)ncnc32)cc1,-16.8% (inactive)
3,CCOC(=O)N[C@@H]1C(CC(=O)OC)O[C@H]2OC(C)(C)O[C@H]21 (stereo not given in full),-9.55% (inactive)
4,COc1ccc(N=Cc2cc(Cl)cc(Cl)c2OC(=O)c2ccccc2)cc1,-13.6% (inactive)
5,CSc1nc(N)c(NS(=O)(=O)c2ccc([N+](=O)[O-])cc2)c(=O)[nH]1,10.1% (inactive)
6,CCOc1ncc(C(O)c2ccc(F)cc2)c(OCC)n1 (stereo not given),11.4% (inactive)
7,COc1cc(C(=O)N2C3C4CCC(C)(OC4(C)C)C32)cc(OC)c1OC (stereo not given),6% (inactive)
8,CCCCc1c[nH]n(C(N)=NCCSCc2nc[nH]c2C)c1=O,-2.45% (inactive)
9,CCOC(=O)c1ccc(C(=O)OCC)n1-c1cc2cc(c1)CSCc1cc(cc(-n3c(C(=O)OCC)ccc3C(=O)OCC)c1)CSC2,-13.8% (inactive)
10,NC1C=NNC1=O (stereo not given),-10.1% (inactive)
11,O=C1CSC(=NCCN=C2NC(=O)CS2)N1,15.1% (inactive)
12,OCC1CC=CCC1 (stereo not given),-27.1% (inactive)
13,CC(C)=CCC/C(C)=C/CN,9% (inactive)
14,O=C(Oc1ccc(OC(=O)c2ccccc2)c(C2CCCCCC2)c1)c1ccccc1,7.1% (inactive)
15,Cc1[nH]c(=O)nc(N/N=C/c2ccc(Cl)cc2)c1C(=O)Nc1ccc(Cl)cc1,-34.4% (inactive)
16,CC(=O)C1(C)CCC2C3CCC4=CC(=O)CCC4=C3CCC21C (stereo not given),34% (inactive)
17,CC(C)N1CN(C(C(=O)N[C@@H]2C(=O)N3C2SC(C)(C)C3C(=O)O)c2ccccc2)CSC1=S (stereo not given in full),-9.85% (inactive)
18,N#CC(C(=O)C(=O)Nc1cccc(Cl)c1)c1ccccc1 (stereo not given),-11.8% (inactive)
19,CCC(C)(CCC(C)C)c1ccncc1 (stereo not given),-0.75% (inactive)
20,CCCCOC(OCCCC)C(OCCCC)OCCCC,16.4% (inactive)

row,SMILES,growth inhibition
1,C=CCOC(=O)CC(O)(CC(=O)OCC=C)C(=O)OCC=C,-6.4% (inactive)
2,CC1=C(C(=O)Nc2ccc([N+](=O)[O-])cc2)C(c2ccc3c(c2)OCO3)C(C(=O)Nc2ccc([N+](=O)[O-])cc2)=C(C)N1,10.2% (inactive)
3,O=C(O)CCC1(c2ccccc2)NC(=O)NC1=O (stereo not given),-1.1% (inactive)
4,COc1ccccc1C1C(C(=O)Nc2ccccc2)=C(C)NC(C)=C1C(=O)Nc1ccccc1,-3.85% (inactive)
5,C[C@]12CC[C@@H]3c4ccc(OCCCO)c([N+](=O)[O-])c4CC[C@H]3[C@@H]1CCC2=O,-0.5% (inactive)
6,C[Si](C)(C)N1CCCC1,3.5% (inactive)
7,CCOCCOC(=O)c1ccc(C(C)C)cc1,5.25% (inactive)
8,NC(=O)c1ccccc1NC(=O)C(=O)C(C(=O)c1ccc2ccccc2c1)C1OC(=O)c2ccccc21 (stereo not given),15.4% (inactive)
9,N#CCCN(c1ccc(C=Nc2ccc(C(=O)O)cc2)cc1)S(=O)(=O)c1ccccc1,19.9% (inactive)
10,CCCCC1=C(C)C/C(=N/Nc2ccc([N+](=O)[O-])cc2[N+](=O)[O-])C(C)C1CCCC (stereo not given),3.3% (inactive)
11,CC(=O)Nc1ccc(S(=O)(=O)N=S(c2ccccc2)c2ccccc2)cc1,-7.2% (inactive)
12,CCCCCCCCCCCCSc1nc2c([nH]1)c(=O)n(C)c(=S)n2C,-1.05% (inactive)
13,CC1(C)OC2C(COCc3ccccc3)=CC(n3ccc(=O)[nH]c3=O)C2O1 (stereo not given),10.1% (inactive)
14,O=C1C=CC(=O)C1N=Nc1ccccc1,-3.15% (inactive)
15,CCOC(=O)Nc1ccc(C2SCCN2C(=O)Nc2ccc(Cl)cc2)cc1 (stereo not given),-7.7% (inactive)
16,C[C@@]12CCC(=O)C=C1CC[C@H]1C2C(=O)C[C@]2(C)C1CC[C@@]2(O)C(=O)COC(=O)CCC(=O)O (stereo not given in full),6.95% (inactive)
17,O=S(=O)(c1ccc(O)c(Cl)c1)c1ccc(O)c(Cl)c1,47.2% (inactive)
18,CC(C)N(C(=O)C12C3C4C5C3C1(C(=O)N(C(C)C)C(C)C)C5(C#N)C42)C(C)C (stereo not given),13.4% (inactive)
19,NCc1ccccc1F,-6.75% (inactive)
20,O=C1c2ccccc2C(=O)N1Cc1ccccc1-c1c2nc(c(-c3ccccc3CN3C(=O)c4ccccc4C3=O)c3ccc([nH]3)c(-c3ccccc3CN3C(=O)c4ccccc4C3=O)c3nc(c(-c4ccccc4CN4C(=O)c5ccccc5C4=O)c4ccc1[nH]4)C=C3)C=C2,13.6% (inactive)
